Where a name gives a salt, the structure may show the parent alone. ± gives the standard deviation of the averaged measurements.
Experiments:
Test in all cases: growth (OD600 after 10 h); higher = more growth (less inhibition)
[1] = system: E. coli TESEC Alr+ wild-type control; details: compound 0.1 mM; raw OD600 reference: median of DMSO wells 0.241, cell-free background 0.041
Procedure: (§1)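 TESEC Mtb Alr E. coli, or the Alr+ wild-type control, in 384-well plates with Prestwick library compounds at 0.1 mM and 1% DMSO, across arabinose induction levels of 1E3 to 1E7 nM. Growth is read as OD600 after 10 h at 37 °C in triplicate biological replicates.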

[2] = system: E. coli TESEC Mtb Alr; details: compound 0.1 mM
Procedure: as §1

[3] = system: E. coli TESEC Mtb Asd; details: compound 0.1 mM
Procedure: (§2)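 TESEC E. coli strains in which the native enzyme is deleted and replaced by arabinose-inducible Mtb Asd, DapB, CysH or TrpD, each grown in its selective medium. Strains were screened against the Prestwick library at 0.1 mM and 1% DMSO in 384-well format at low and high arabinose induction. Growth is read as OD600 after 10 h in triplicate.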

[4] = system: E. coli TESEC Mtb Alr; details: compound 0.1 mM; remark: listed apart in the source
Procedure: (§3)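 TESEC Mtb Alr E. coli (ΔaraC ΔtolC ΔentC Δalr ΔdadX, arabinose-inducible Mtb Alr) or the Alr+ wild-type control strain, grown in defined M9-fructose medium without D-alanine in 96-well plates with Prestwick library compounds at 0.1 mM and 1% DMSO. Low Alr induction is 0.1 µM arabinose and high induction is 10 mM arabinose.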

[5] = system: E. coli TESEC Mtb DapB; details: compound 0.1 mM
Procedure: as §2

[6] = system: E. coli TESEC Alr+ wild-type control; details: compound 0.1 mM; raw OD600 reference: median of DMSO wells 0.49, cell-free background 0.052
Procedure: as §3

[7] = arabinose 1000 nM, raw OD600 reference: median of DMSO wells 0.294, cell-free background 0.041
[8] = arabinose 10000 nM, raw OD600 reference: median of DMSO wells 0.264, cell-free background 0.041
[9] = arabinose 100000 nM, raw OD600 reference: median of DMSO wells 0.201, cell-free background 0.041
[10] = arabinose 1000000 nM, raw OD600 reference: median of DMSO wells 0.193, cell-free background 0.041
[11] = arabinose 10000000 nM, raw OD600 reference: median of DMSO wells 0.146, cell-free background 0.041
[12] = arabinose induction (level): High, raw OD600 reference: median of DMSO wells 0.331, cell-free background 0.041
[13] = arabinose induction (level): Low, raw OD600 reference: median of DMSO wells 0.417, cell-free background 0.041
[14] = arabinose 100 nM, raw OD600 reference: median of DMSO wells 0.413, cell-free background 0.052
[15] = arabinose 10000000 nM, raw OD600 reference: median of DMSO wells […], cell-free background 0.052
[16] = arabinose induction (level): High, raw OD600 reference: median of DMSO wells […], cell-free background 0.041
[17] = arabinose induction (level): Low, raw OD600 reference: median of DMSO wells 0.227, cell-free background 0.041

Compound	growth [1]	growth [2, 7]	growth [2, 8]	growth [2, 9]	growth [2, 10]	growth [2, 11]	growth [3, 12]	growth [3, 13]	growth [4, 14]	growth [4, 15]	growth [5, 16]	growth [5, 17]	growth [6]
CCCC(C)C1(CC)C(=O)NC(=O)NC1=O (configuration not stated) [Pentobarbital]	0.233 ± 0.0093	0.279 ± 0.016	0.255 ± 0.013	0.233 ± 0.019	0.203 ± 0.011	0.143 ± 0.0092	0.451 ± 0.018	0.399 ± 0.087	0.4 ± 0.018	0.369 ± 0.0053	–	–	–
C[C@@H]1CC[C@H]2[C@@H](C)C(=O)O[C@@H]3O[C@@]4(C)CC[C@@H]1[C@]32OO4 [Artemisinin]	0.125 ± 0.01	–	–	–	–	–	0.219 ± 0.025	0.216 ± 0.042	0.348 ± 0.0058	0.135 ± 0.025	0.179 ± 0.012	0.191 ± 0.0069	–
CCN(C(C)=O)c1cccc(-c2ccnc3c(C#N)cnn23)c1 [Zaleplon]	0.205 ± 0.0057	0.259 ± 0.0063	0.238 ± 0.004	0.205 ± 0.028	0.154 ± 0.0051	0.132 ± 0.0056	0.243 ± 0.034	0.307 ± 0.086	0.411 ± 0.012	0.298 ± 0.011	–	–	–
CC(=O)OCC(=O)[C@H]1CC[C@H]2[C@@H]3CC[C@H]4C[C@H](O)CC[C@]4(C)[C@H]3C(=O)C[C@]12C [Alfadolone acetate]	0.15 ± 0.0034	–	–	–	–	–	0.289 ± 0.075	0.19 ± 0.0093	0.395 ± 0.007	0.257 ± 0.0074	0.137 ± 0.0076	0.157 ± 0.03	–
CC(Cc1ccc(O)cc1)NCC(O)c1cc(O)cc(O)c1 (configuration not stated) [Fenoterol hydrobromide]	0.241 ± 0.0046	–	–	–	–	–	0.298 ± 0.046	0.419 ± 0.025	0.406 ± 0.011	0.344 ± 0.0099	–	–	0.575 ± 0.046
C[C@]12COC(=O)C[C@@H]1CC[C@@H]1[C@@H]2CC[C@@]2(C)[C@H]1CC[C@]2(C)O [Oxandrolone]	0.157 ± 0.0027	0.189 ± 0.0087	0.232 ± 0.0096	0.126 ± 0.0067	0.105 ± 0.005	0.12 ± 0.0015	0.148 ± 0.0058	0.319 ± 0.033	0.42 ± 0.0079	0.246 ± 0.019	–	–	–
C[N+]1(C)CCOC(O)(c2ccc(-c3ccc(C4(O)C[N+](C)(C)CCO4)cc3)cc2)C1 (configuration not stated) [Hemicholinium bromide]	0.227 ± 0.013	–	–	–	–	–	0.352 ± 0.026	0.281 ± 0.069	0.403 ± 0.0081	0.397 ± 0.015	0.21 ± 0.012	0.217 ± 0.021	0.559 ± 0.071
C[C@]12CC[C@H](O)C[C@H]1CC[C@@H]1[C@@H]2C[C@@H](O)[C@]2(C)[C@@H](C3=CC(=O)OC3)CC[C@]12O [Digoxigenin]	0.228 ± 0.005	–	–	–	–	–	0.262 ± 0.025	0.458 ± 0.024	0.408 ± 0.02	0.331 ± 0.011	0.1864 ± 0.00095	0.244 ± 0.0061	0.491 ± 0.031
CC[C@@H](CO)NC(=O)[C@@H]1C=C2c3cccc4[nH]cc(c34)C[C@H]2N(C)C1 [Methylergometrine maleate]	0.227 ± 0.0031	0.262 ± 0.0081	0.207 ± 0.0073	0.279 ± 0.0098	0.119 ± 0.0017	0.178 ± 0.0023	0.228 ± 0.051	0.267 ± 0.069	0.4 ± 0.0081	0.359 ± 0.0099	–	–	–
CNC(C)(C)Cc1ccccc1 [Mephentermine hemisulfate]	0.247 ± 0.0094	–	–	–	–	–	0.273 ± 0.036	0.433 ± 0.033	0.402 ± 0.0066	0.381 ± 0.03	0.208 ± 0.012	0.221 ± 0.0061	–
O=[N+]([O-])O[C@@H]1CO[C@H]2[C@@H]1OC[C@@H]2O [Isosorbide mononitrate]	0.24 ± 0.0084	0.292 ± 0.0083	0.261 ± 0.018	0.198 ± 0.035	0.209 ± 0.018	0.136 ± 0.0044	0.255 ± 0.084	0.345 ± 0.017	0.4231 ± 0.0041	0.324 ± 0.012	–	–	–
COc1cccc(C2(O)CCCCC2CN(C)C)c1 (configuration not stated) [Tramadol hydrochloride]	0.238 ± 0.0082	–	–	–	–	–	0.31 ± 0.028	0.403 ± 0.065	0.4058 ± 0.0034	0.327 ± 0.016	0.188 ± 0.04	0.202 ± 0.014	–
CN[C@@H]1[C@@H](O)[C@@H](O[C@@H]2[C@@H](O)[C@H](O[C@H]3O[C@H](CN)CC[C@H]3N)[C@@H](N)C[C@H]2N)OC[C@]1(C)O.CN[C@@H]1[C@@H](O)[C@@H](O[C@@H]2[C@@H](O)[C@H](O[C@H]3O[C@H]([C@@H](C)N)CC[C@H]3N)[C@@H](N)C[C@H]2N)OC[C@]1(C)O.CN[C@@H]1[C@@H](O)[C@@H](O[C@@H]2[C@@H](O)[C@H](O[C@H]3O[C@H]([C@@H](C)NC)CC[C@H]3N)[C@@H](N)C[C@H]2N)OC[C@]1(C)O [Gentamicine sulfate]	0.0458 ± 0.00049	–	–	–	–	–	0.134 ± 0.021	0.0693 ± 0.0051	0.191 ± 0.13	0.0981 ± 0.037	–	–	–
CC(C)N(CCC(C(N)=O)(c1ccccc1)c1ccccn1)C(C)C (configuration not stated) [Disopyramide]	0.2355 ± 0.0022	–	–	–	–	–	0.313 ± 0.084	0.408 ± 0.057	0.41 ± 0.0056	0.351 ± 0.007	–	–	–
COc1ccc(CN2CCNCC2)c(OC)c1OC [Trimetazidine dihydrochloride]	0.228 ± 0.0052	0.3105 ± 0.0026	0.268 ± 0.0047	0.23 ± 0.024	0.172 ± 0.0071	0.162 ± 0.0046	0.301 ± 0.068	0.307 ± 0.11	0.409 ± 0.014	0.33 ± 0.019	–	–	–
NCCCNCCSP(=O)(O)O [Amifostine]	0.25 ± 0.0069	0.297 ± 0.011	0.273 ± 0.0058	0.253 ± 0.011	0.196 ± 0.013	0.145 ± 0.0044	0.372 ± 0.057	0.431 ± 0.061	0.402 ± 0.011	0.352 ± 0.011	–	–	–
C[C@@H]1O[C@@H](O[C@@H]2C=C3CC[C@@H]4[C@H](CC[C@]5(C)[C@@H](c6ccc(=O)oc6)CC[C@]45O)[C@@]3(C)CC2)[C@H](O)[C@H](O)[C@H]1O [Proscillaridin A]	0.182 ± 0.0085	–	–	–	–	–	0.117 ± 0.0017	0.234 ± 0.021	0.405 ± 0.009	0.267 ± 0.0065	0.163 ± 0.004	0.173 ± 0.019	–
c1ccc2nc(N3CCNCC3)ccc2c1 [Quipazine dimaleate salt]	0.232 ± 0.008	–	–	–	–	–	0.223 ± 0.013	0.257 ± 0.015	0.402 ± 0.0069	0.371 ± 0.02	–	–	–
C[C@]12CC[C@H]3[C@@H](CCC4=CC(=O)CC[C@@H]43)[C@@H]1CC[C@@H]2O [Nandrolone]	0.154 ± 0.0082	–	–	–	–	–	0.106 ± 0.0027	0.267 ± 0.1	0.408 ± 0.0099	0.211 ± 0.0078	–	–	–
